Experimental data as given in PubChem BioAssay (Tox21).
Results filed as inconclusive are left out. A number with no mark means an inactive call. Calls follow the shape of the dose curve; as a rule, active = well fitted activation curve with a large enough effect in the repeat runs; inconclusive = weak or mixed curves; inactive = flat fitted curve, though single readings scatter.

Experiment: A CellTox Green Cytotoxicity Assay to monitor cytotoxicity in HepG2 cells - 24 hour (AID 1224878); also: nearly all actives have a fitted effect of over 45% in size
Details: CellTox Green fluorescence; series mostly up to 76.8 µM; cytotoxicity: at the top concentration
Summary of the method: (§1)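 HepG2 cells were seeded together with the CellTox Green dye at 600 cells/well, left 5 h at 37 C/5% CO2, then given compounds in DMSO. Fluorescence from dye bound to dead-cell DNA was read repeatedly over 40 h of treatment at 37 C.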
% is scaled to controls: 0 for no effect and ±100 for the full control effect.

SMILES | cytotoxicity
C[N+](C)(C)CC(O)CCl (stereo unspecified) | -17.7%
CCNC(=O)/C=C/c1cccc(Br)c1 | 0.969% [at 35.3 µM]
BrC/C=C/CBr | -16.1% [at 15.8 µM]
O=C(O)c1c(Cl)ccc(Cl)c1Cl | 1.73%
CCCCCCCCCCCCCCCCI | -11% [at 15.8 µM]
COc1ccc(OC)c(NC(=O)CC(C)=O)c1 | -8.37%
CN(C)CCOCCN(C)CCO | 0.416%
CCCCC/C=C/CC(=O)OC | -0.343%
CCCCCCCCCCCCOC(C)=O | 0.631%
COc1cc2c3cc1Oc1cc(ccc1O)C[C@@H]1c4c(cc(OC)c(O)c4Oc4ccc(cc4)C[C@@H]3N(C)CC2)CC[N+]1(C)C | -14.2% [at 35.3 µM]
O=C(O)CCNC(=O)c1ccccc1 | -7.46% [at 35.3 µM]
C=C[Si](C)(C)O[Si](C)(C)C=C | -13%
Nc1cc(C(=O)O)ccc1Cl | 0.612%
NC(=O)C1(N2CCCCC2)CCN(CCCC(=O)c2ccc(F)cc2)CC1 | -1.01% [at 35.3 µM]
N#CCCOCCOCCC#N | -4.24%
C[C@H](CCC(=O)NCC(=O)O)[C@H]1CC[C@H]2[C@@H]3[C@H](O)C[C@@H]4C[C@H](O)CC[C@]4(C)[C@H]3C[C@H](O)[C@]12C | -11.5%
CCS(=O)(=O)CCn1c([N+](=O)[O-])cnc1C | 11.3% [at 35.3 µM]
CC(C)(c1ccc(Oc2ccc3c(c2)C(=O)OC3=O)cc1)c1ccc(Oc2ccc3c(c2)C(=O)OC3=O)cc1 | -4.93%
C=CCOc1c(Br)cc(Br)cc1Br | 14.8%

SMILES | cytotoxicity
O=C(O)/C=C/c1ccccc1 | -2.29%
CC1=NN(c2ccc(S(=O)(=O)O)cc2)C(=O)C1N=Nc1ccccc1 (stereo unspecified) | 17.6%
CCCCC(CC)C(=O)OC(C)C (stereo unspecified) | -11.8%
SCCSCCS | -5.84%
Cc1cccc(C(=O)O)c1[N+](=O)[O-] | -0.0261%
Cc1ccccc1N1CCN(CCc2nnc3n2CCCC3)CC1 | -4.38% [at 35.3 µM]
OC(CCN1CCCCC1)(c1ccccc1)c1ccccc1 | -5.08% [at 35.3 µM]
CN(C)CCCNCCC#N | -5.3%
c1ccccc1 | -14.3%
O=CN1CCOCC1 | -9.64%
CC(Cl)COP(=O)(OCC(C)Cl)OCC(C)Cl (stereo unspecified) | -8.92%
CCC1COC(=O)O1 (stereo unspecified) | -21.2%
O=C1OC(=O)c2cc(Oc3ccc4c(c3)C(=O)OC4=O)ccc21 | -6.02%
CCN(CCC#N)c1ccccc1 | -0.752%
CCCCCCCC/C=C\CCCCCCCC(=O)OC[C@@H](O)[C@H]1OC[C@H](O)[C@H]1O | 0.621%
CCC1Nc2cc(Cl)c(S(N)(=O)=O)cc2S(=O)(=O)N1 (stereo unspecified) | -10.8% [at 35.3 µM]
CNC(=O)NC | 1.65%
CCC(CO)CO | -14.5%
NC(Cc1c[nH]c2ccccc12)C(=O)O (stereo unspecified) | 1.56% [at 35.3 µM]

Experiment: A CellTox Green Cytotoxicity Assay to monitor cytotoxicity in HepG2 cells - 40 hour (AID 1224879); also: nearly all actives have a fitted effect of over 40% in size
Details: CellTox Green fluorescence; series mostly up to 76.8 µM; cytotoxicity increase: at the top concentration
Summary of the method: as §1

SMILES | cytotoxicity increase
C[N+](C)(C)CC(O)CCl (stereo unspecified) | -21.4%
CCNC(=O)/C=C/c1cccc(Br)c1 | 3.86% [at 35.3 µM]
BrC/C=C/CBr | -17.2% [at 15.8 µM]
O=C(O)c1c(Cl)ccc(Cl)c1Cl | 0.587%
CCCCCCCCCCCCCCCCI | -12.9% [at 15.8 µM]
COc1ccc(OC)c(NC(=O)CC(C)=O)c1 | -9.88%
CN(C)CCOCCN(C)CCO | -5.69%
CCCCC/C=C/CC(=O)OC | -4.63%
CCCCCCCCCCCCOC(C)=O | 0.358%
COc1cc2c3cc1Oc1cc(ccc1O)C[C@@H]1c4c(cc(OC)c(O)c4Oc4ccc(cc4)C[C@@H]3N(C)CC2)CC[N+]1(C)C | -15.7% [at 35.3 µM]
O=C(O)CCNC(=O)c1ccccc1 | -8.19% [at 35.3 µM]
C=C[Si](C)(C)O[Si](C)(C)C=C | -17.7%
Nc1cc(C(=O)O)ccc1Cl | -0.185%
NC(=O)C1(N2CCCCC2)CCN(CCCC(=O)c2ccc(F)cc2)CC1 | -3.73% [at 35.3 µM]
N#CCCOCCOCCC#N | -6.82%
C[C@H](CCC(=O)NCC(=O)O)[C@H]1CC[C@H]2[C@@H]3[C@H](O)C[C@@H]4C[C@H](O)CC[C@]4(C)[C@H]3C[C@H](O)[C@]12C | -12.6%
CCS(=O)(=O)CCn1c([N+](=O)[O-])cnc1C | 3.2% [at 35.3 µM]
CC(C)(c1ccc(Oc2ccc3c(c2)C(=O)OC3=O)cc1)c1ccc(Oc2ccc3c(c2)C(=O)OC3=O)cc1 | -4.38%
C=CCOc1c(Br)cc(Br)cc1Br | 14.4%

SMILES | cytotoxicity increase
O=C(O)/C=C/c1ccccc1 | -5.34%
CC1=NN(c2ccc(S(=O)(=O)O)cc2)C(=O)C1N=Nc1ccccc1 (stereo unspecified) | 16.3%
CCCCC(CC)C(=O)OC(C)C (stereo unspecified) | -10.5%
SCCSCCS | -10.5%
Cc1cccc(C(=O)O)c1[N+](=O)[O-] | -2.43%
Cc1ccccc1N1CCN(CCc2nnc3n2CCCC3)CC1 | -2.61% [at 35.3 µM]
OC(CCN1CCCCC1)(c1ccccc1)c1ccccc1 | -0.834% [at 35.3 µM]
CN(C)CCCNCCC#N | -6.97%
c1ccccc1 | -18%
O=CN1CCOCC1 | -7.68%
CC(Cl)COP(=O)(OCC(C)Cl)OCC(C)Cl (stereo unspecified) | -2.21%
CCC1COC(=O)O1 (stereo unspecified) | -21%
O=C1OC(=O)c2cc(Oc3ccc4c(c3)C(=O)OC4=O)ccc21 | -9.66%
CCN(CCC#N)c1ccccc1 | 1.91%
CCCCCCCC/C=C\CCCCCCCC(=O)OC[C@@H](O)[C@H]1OC[C@H](O)[C@H]1O | -3.08%
CCC1Nc2cc(Cl)c(S(N)(=O)=O)cc2S(=O)(=O)N1 (stereo unspecified) | -10.3% [at 35.3 µM]
CNC(=O)NC | 1.32%
CCC(CO)CO | -14.2%
NC(Cc1c[nH]c2ccccc12)C(=O)O (stereo unspecified) | 0.407% [at 35.3 µM]
